# Article PMC7862700, “An all-to-all approach to the identification of sequence-specific readers for epigenetic DNA modifications on cytosine”
# Tests used:
# Test in all cases: DAPPL (digital affinity profiling via proximity ligation, sequencing); 10 mM Tris-HCl pH 7.5, 50 mM NaCl, 1 mM DTT, 4% glycerol, room temperature, 30 min; GST-TFs on glutathione beads, 16-mer random dsDNA library, 0.1% formaldehyde crosslink after washing; high values mean tight binding
# Details in all cases: protein: recombinant; tags: N-terminal GST; dsDNA, one strand shown
# ELK1 = biological target: T1, ELK1 (Homo sapiens, UniProt P19419 1-428)
# T1 sequence: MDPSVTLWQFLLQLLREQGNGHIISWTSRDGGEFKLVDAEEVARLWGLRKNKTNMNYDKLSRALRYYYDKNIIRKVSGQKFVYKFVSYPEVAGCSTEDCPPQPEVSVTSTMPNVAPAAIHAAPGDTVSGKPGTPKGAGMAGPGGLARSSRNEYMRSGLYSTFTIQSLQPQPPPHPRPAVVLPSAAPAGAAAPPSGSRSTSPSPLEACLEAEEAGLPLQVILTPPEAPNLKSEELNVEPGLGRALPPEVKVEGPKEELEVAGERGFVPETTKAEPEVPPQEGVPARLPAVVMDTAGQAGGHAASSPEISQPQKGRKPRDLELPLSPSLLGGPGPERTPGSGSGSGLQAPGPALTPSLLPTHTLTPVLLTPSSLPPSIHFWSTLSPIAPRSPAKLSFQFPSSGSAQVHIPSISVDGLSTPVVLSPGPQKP
# Outline: (§1)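 A tag-only sample was pooled with DNA-barcoded human transcription factors that had been expressed in yeast as GST fusions and captured on glutathione beads. The pools were incubated for 30 min at room temperature with 200 nmole of a random double-stranded 16-mer DNA library in Tris/NaCl/DTT/glycerol buffer, then washed, crosslinked with 0.1% formaldehyde, proximity-ligated (BsaI/T4 ligase, 1 h, 37 °C), PCR-amplified and sequenced on an Illumina NextSeq500. Binding signal is each hexamer's read frequency for a factor divided by its frequency for the tag-only sample.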
# GABPA = biological target: T2, GABPA (Homo sapiens, UniProt Q06546 1-454)
# T2 sequence: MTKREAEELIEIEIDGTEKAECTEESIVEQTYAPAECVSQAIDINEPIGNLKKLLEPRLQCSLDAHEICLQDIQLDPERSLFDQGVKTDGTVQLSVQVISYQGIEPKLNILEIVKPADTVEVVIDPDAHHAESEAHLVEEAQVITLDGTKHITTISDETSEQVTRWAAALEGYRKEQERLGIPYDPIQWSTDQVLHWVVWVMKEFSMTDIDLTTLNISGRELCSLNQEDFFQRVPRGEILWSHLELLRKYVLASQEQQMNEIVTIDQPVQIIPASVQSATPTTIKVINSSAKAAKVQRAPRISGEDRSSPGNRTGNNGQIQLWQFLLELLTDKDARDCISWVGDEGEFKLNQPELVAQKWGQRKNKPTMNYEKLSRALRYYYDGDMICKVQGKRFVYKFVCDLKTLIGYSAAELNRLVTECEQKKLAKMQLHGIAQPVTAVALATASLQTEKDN
# Outline: as §1
# ERG = biological target: T3, ERG (Homo sapiens, UniProt P11308 1-479)
# T3 sequence: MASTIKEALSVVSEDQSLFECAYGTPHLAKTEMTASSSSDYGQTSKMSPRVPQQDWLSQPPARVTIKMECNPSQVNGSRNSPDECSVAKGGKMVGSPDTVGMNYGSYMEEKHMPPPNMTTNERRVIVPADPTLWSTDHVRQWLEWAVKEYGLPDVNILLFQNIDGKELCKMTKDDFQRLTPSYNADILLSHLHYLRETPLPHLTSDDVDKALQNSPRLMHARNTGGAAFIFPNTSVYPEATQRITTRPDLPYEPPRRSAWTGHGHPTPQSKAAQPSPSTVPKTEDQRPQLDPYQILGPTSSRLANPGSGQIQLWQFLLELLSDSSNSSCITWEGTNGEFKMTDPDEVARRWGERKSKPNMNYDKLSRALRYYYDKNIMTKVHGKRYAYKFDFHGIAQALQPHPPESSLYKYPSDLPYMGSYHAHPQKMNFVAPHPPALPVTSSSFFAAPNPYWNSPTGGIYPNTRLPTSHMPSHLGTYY
# Outline: as §1
# ELF1 = ELF1 (Homo sapiens, UniProt P32519 1-619)
# Outline: as §1
# EHF = biological target: T4, EHF (Homo sapiens, UniProt Q9NZC4 1-300)
# T4 sequence: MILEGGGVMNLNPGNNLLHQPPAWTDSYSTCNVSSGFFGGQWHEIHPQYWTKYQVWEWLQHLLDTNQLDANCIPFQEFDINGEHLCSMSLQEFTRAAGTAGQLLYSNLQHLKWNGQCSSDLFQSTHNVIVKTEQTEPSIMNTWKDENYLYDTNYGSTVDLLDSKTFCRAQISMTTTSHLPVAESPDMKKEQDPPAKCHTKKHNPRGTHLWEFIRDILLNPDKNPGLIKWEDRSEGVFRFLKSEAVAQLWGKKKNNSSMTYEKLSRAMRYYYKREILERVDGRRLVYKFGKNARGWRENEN
# Outline: as §1
# SPIB = SPIB (Homo sapiens, UniProt Q01892 1-262)
# Outline: as §1
# ETV5 = ETV5 (Homo sapiens, UniProt P41161 1-510)
# Outline: as §1
# ELF4 = ELF4 (Homo sapiens, UniProt Q99607 1-663)
# Outline: as §1
# ELK4 = biological target: T5, ELK4 (Homo sapiens, UniProt P28324-2 1-405)
# T5 sequence: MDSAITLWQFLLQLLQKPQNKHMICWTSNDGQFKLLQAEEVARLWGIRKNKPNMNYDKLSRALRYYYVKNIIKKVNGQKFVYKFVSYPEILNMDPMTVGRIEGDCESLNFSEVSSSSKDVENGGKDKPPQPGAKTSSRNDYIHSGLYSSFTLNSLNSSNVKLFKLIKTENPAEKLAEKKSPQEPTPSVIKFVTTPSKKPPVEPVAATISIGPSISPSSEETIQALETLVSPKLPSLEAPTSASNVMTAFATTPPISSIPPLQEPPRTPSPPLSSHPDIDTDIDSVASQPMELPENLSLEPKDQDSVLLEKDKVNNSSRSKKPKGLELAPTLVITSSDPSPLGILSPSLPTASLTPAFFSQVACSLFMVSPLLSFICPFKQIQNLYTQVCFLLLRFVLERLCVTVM
# Outline: as §1
# Chain of ETV5 (P41161 whole entry): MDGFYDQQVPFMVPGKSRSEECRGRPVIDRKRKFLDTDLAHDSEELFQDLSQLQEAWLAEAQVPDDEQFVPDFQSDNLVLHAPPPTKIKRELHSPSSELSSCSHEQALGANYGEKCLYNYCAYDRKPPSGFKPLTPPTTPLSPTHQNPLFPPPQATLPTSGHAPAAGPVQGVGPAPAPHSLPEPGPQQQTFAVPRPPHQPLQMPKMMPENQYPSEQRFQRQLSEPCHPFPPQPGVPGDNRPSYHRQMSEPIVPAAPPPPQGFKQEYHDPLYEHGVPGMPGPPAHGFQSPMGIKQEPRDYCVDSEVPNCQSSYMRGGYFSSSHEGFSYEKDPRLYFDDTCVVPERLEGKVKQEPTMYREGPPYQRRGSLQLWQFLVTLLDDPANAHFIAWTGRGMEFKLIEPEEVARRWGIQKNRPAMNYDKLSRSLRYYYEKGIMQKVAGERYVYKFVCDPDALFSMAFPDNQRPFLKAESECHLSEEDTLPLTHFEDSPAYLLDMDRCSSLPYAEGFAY
# Chain of ELF4 (Q99607 whole entry): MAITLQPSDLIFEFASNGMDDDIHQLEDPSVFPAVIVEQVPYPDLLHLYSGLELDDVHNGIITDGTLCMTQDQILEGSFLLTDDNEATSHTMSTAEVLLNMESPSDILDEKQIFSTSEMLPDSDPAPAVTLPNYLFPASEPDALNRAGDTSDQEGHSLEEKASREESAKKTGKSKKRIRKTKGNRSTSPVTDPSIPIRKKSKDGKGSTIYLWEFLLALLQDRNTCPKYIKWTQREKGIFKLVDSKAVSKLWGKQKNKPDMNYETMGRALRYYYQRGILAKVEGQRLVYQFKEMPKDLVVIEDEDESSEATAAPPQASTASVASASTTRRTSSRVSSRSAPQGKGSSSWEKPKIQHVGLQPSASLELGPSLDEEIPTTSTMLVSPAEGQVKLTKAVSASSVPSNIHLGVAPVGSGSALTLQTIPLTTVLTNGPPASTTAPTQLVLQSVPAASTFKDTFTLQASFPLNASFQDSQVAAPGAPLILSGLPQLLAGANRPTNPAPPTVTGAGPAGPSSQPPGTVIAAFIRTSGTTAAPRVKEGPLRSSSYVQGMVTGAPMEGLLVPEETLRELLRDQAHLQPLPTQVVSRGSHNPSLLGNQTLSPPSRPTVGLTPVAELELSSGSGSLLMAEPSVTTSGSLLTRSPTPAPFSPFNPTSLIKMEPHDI
# Chain of SPIB (Q01892 whole entry): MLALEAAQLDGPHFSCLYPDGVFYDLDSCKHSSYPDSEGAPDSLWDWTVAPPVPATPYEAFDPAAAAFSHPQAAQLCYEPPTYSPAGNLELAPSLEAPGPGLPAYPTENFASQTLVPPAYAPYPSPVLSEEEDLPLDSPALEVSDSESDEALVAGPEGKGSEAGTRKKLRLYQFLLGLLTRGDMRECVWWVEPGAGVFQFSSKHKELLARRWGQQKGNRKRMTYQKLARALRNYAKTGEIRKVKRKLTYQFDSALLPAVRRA
# Chain of ELF1 (P32519 whole entry): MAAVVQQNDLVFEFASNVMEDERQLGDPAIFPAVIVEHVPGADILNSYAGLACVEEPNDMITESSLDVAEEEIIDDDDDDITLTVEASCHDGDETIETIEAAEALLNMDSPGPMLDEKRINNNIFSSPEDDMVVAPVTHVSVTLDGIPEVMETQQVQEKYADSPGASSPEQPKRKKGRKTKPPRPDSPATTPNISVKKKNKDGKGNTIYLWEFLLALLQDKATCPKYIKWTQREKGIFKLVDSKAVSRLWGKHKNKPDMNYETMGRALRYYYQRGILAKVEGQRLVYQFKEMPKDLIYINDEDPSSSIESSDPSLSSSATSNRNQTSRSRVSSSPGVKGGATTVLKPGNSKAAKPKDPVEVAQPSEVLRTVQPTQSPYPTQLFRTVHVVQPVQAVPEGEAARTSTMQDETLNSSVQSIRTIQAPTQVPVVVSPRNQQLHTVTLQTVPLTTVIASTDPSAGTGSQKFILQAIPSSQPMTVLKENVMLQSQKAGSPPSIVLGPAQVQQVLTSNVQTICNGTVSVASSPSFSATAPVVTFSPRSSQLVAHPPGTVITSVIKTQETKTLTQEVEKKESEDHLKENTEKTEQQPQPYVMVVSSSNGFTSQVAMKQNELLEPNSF
sequence,measurement,setting,value
TATGTC,binding signal,ELK1,"1.05 fold enrichment (6-mer frequency, TF over GST control)"
same,binding signal,GABPA,"1.17 fold enrichment (6-mer frequency, TF over GST control)"
same,binding signal,ERG,"1.08 fold enrichment (6-mer frequency, TF over GST control)"
same,binding signal,ELF1,"1.11 fold enrichment (6-mer frequency, TF over GST control)"
same,binding signal,EHF,"1.02 fold enrichment (6-mer frequency, TF over GST control)"
same,binding signal,SPIB,"1.16 fold enrichment (6-mer frequency, TF over GST control)"
same,binding signal,ETV5,"1.07 fold enrichment (6-mer frequency, TF over GST control)"
same,binding signal,ELF4,"1.14 fold enrichment (6-mer frequency, TF over GST control)"
same,binding signal,ELK4,"1.05 fold enrichment (6-mer frequency, TF over GST control)"
